Holding throughout (experiment): PBM; 200 nM protein, PBS
Holding throughout (conditions): dsDNA, one strand shown

Test [1] deals with HESX1 (Homo sapiens, UniProt Q9UBX0 95-180, R165K).
The target of test [2] is SHOX (Homo sapiens, UniProt O15266 103-189).
The target in a further test is ALX4 (Homo sapiens, UniProt Q9H161 200-286, Q225E).
Test [3] has as its target HESX1 (Homo sapiens, UniProt Q9UBX0 95-180).
The target of the next test is MSX2 (Homo sapiens, UniProt P35548 130-214, R199I).
The target of test [4] is ALX1 (Homo sapiens, UniProt Q15699 118-204, L144V).
The target in test [5] is ALX3 (Homo sapiens, UniProt O95076 139-225, N203Q).
The target in test [6] is SHOX (Homo sapiens, UniProt O15266 103-189, R173C).
The target in test [7] is ALX1 (Homo sapiens, UniProt Q15699 118-204, L144R).
Test [8] has as its target ALX3 (Homo sapiens, UniProt O95076 139-225).
The target in test [9] is PROP1 (Homo sapiens, UniProt O75360 56-141).
For test [10], the target named is HESX1 (Homo sapiens, UniProt Q9UBX0 95-180, R109Q).
Test [11] deals with PROP1 (Homo sapiens, UniProt O75360 56-141, R99H).
The target in test [12] is ALX3 (Homo sapiens, UniProt O95076 139-225, L168Q).
Test [13] deals with HESX1 (Homo sapiens, UniProt Q9UBX0 95-180, P111T).
Test [14] has as its target ALX3 (Homo sapiens, UniProt O95076 139-225, L168V).
Test [15] deals with PROP1 (Homo sapiens, UniProt O75360 56-141, F88S).
For test [16], the target named is HESX1 (Homo sapiens, UniProt Q9UBX0 95-180, F115L).
Test [17] addresses ALX1 (Homo sapiens, UniProt Q15699 118-204).
Test [18] deals with ALX3 (Homo sapiens, UniProt O95076 139-225, N203S).

Among the data in paper PMC11006913 are binding signal values, retold here.

Sequence of ALX3 (Homo sapiens, UniProt O95076 139-225, N203Q) (O95076 139-225 N203Q): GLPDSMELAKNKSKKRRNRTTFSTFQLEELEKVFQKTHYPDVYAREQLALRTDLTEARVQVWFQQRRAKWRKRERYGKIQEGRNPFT
Sequence of HESX1 (Homo sapiens, UniProt Q9UBX0 95-180, P111T) (Q9UBX0 95-180 P111T): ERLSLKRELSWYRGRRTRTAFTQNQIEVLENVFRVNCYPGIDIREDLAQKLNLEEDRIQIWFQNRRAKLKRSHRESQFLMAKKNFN
Sequence of PROP1 (Homo sapiens, UniProt O75360 56-141, F88S) (O75360 56-141 F88S): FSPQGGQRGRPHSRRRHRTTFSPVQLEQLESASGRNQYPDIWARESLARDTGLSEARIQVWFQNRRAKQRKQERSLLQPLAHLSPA
Sequence of ALX3 (Homo sapiens, UniProt O95076 139-225) (O95076 139-225): as the sequence (O95076 139-225 N203Q) above, with Q65N counted along it
Sequence of SHOX (Homo sapiens, UniProt O15266 103-189) (O15266 103-189): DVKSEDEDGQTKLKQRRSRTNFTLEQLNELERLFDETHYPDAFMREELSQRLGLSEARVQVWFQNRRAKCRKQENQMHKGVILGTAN
Sequence of ALX4 (Q9H161 200-286 Q225E): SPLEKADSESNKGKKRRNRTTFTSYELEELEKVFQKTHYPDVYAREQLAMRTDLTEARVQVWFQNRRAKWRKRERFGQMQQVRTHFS
Sequence of ALX3 (Homo sapiens, UniProt O95076 139-225, N203S) (O95076 139-225 N203S): as the sequence (O95076 139-225 N203Q) above, with Q65S counted along it
Sequence of ALX1 (Homo sapiens, UniProt Q15699 118-204, L144V) (Q15699 118-204 L144V): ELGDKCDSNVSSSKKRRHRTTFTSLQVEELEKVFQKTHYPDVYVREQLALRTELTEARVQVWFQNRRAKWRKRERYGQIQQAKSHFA
Sequence of PROP1 (Homo sapiens, UniProt O75360 56-141) (O75360 56-141): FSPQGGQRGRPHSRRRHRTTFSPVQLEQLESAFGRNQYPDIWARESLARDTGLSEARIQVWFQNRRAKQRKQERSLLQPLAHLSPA
Sequence of ALX3 (Homo sapiens, UniProt O95076 139-225, L168Q) (O95076 139-225 L168Q): as the sequence (O95076 139-225 N203Q) above, with L30Q, Q65N counted along it
Sequence of ALX3 (Homo sapiens, UniProt O95076 139-225, L168V) (O95076 139-225 L168V): as the sequence (O95076 139-225 N203Q) above, with L30V, Q65N counted along it
Sequence of HESX1 (Homo sapiens, UniProt Q9UBX0 95-180, R165K) (Q9UBX0 95-180 R165K): as the sequence (Q9UBX0 95-180 P111T) above, with T17P, R71K counted along it
Sequence of HESX1 (Homo sapiens, UniProt Q9UBX0 95-180) (Q9UBX0 95-180): as the sequence (Q9UBX0 95-180 P111T) above, with T17P counted along it
Sequence of MSX2 (P35548 130-214 R199I): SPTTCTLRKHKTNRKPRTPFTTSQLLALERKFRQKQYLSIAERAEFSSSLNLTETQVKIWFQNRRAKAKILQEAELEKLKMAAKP
Sequence of ALX1 (Homo sapiens, UniProt Q15699 118-204) (Q15699 118-204): as the sequence (Q15699 118-204 L144V) above, with V27L counted along it
Sequence of PROP1 (Homo sapiens, UniProt O75360 56-141, R99H) (O75360 56-141 R99H): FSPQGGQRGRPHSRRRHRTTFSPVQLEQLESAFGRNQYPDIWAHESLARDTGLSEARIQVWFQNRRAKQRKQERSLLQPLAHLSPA
Sequence of ALX1 (Homo sapiens, UniProt Q15699 118-204, L144R) (Q15699 118-204 L144R): as the sequence (Q15699 118-204 L144V) above, with V27R counted along it
Sequence of SHOX (Homo sapiens, UniProt O15266 103-189, R173C) (O15266 103-189 R173C): as the sequence (O15266 103-189) above, with R71C counted along it
Sequence of HESX1 (Homo sapiens, UniProt Q9UBX0 95-180, F115L) (Q9UBX0 95-180 F115L): as the sequence (Q9UBX0 95-180 P111T) above, with T17P, F21L counted along it
Sequence of HESX1 (Homo sapiens, UniProt Q9UBX0 95-180, R109Q) (Q9UBX0 95-180 R109Q): as the sequence (Q9UBX0 95-180 P111T) above, with R15Q, T17P counted along it

Consider AATTAACG, for which the binding signal was 11.7 upbm affinity estimate (log intensity, higher = more binding, comparable within an allelic series) with HESX1 [1]; 11.6 upbm affinity estimate (log intensity, higher = more binding, comparable within an allelic series) in the test with SHOX [2]; 13 upbm affinity estimate (log intensity, higher = more binding, comparable within an allelic series) in the test with ALX4; 11.7 upbm affinity estimate (log intensity, higher = more binding, comparable within an allelic series) with HESX1 [3]; 12.2 upbm affinity estimate (log intensity, higher = more binding, comparable within an allelic series) with MSX2; 11.6 upbm affinity estimate (log intensity, higher = more binding, comparable within an allelic series) with ALX1 [4]. Further, the binding signal in the test with ALX3 [5] was 8.41 upbm affinity estimate (log intensity, higher = more binding, comparable within an allelic series); in the test with SHOX [6], 9.39 upbm affinity estimate (log intensity, higher = more binding, comparable within an allelic series); in the test with ALX1 [7], 11.2 upbm affinity estimate (log intensity, higher = more binding, comparable within an allelic series); in the test with ALX3 [8], 12.5 upbm affinity estimate (log intensity, higher = more binding, comparable within an allelic series); in the test with PROP1 [9], 11.3 upbm affinity estimate (log intensity, higher = more binding, comparable within an allelic series); with HESX1 [10], 8.98 upbm affinity estimate (log intensity, higher = more binding, comparable within an allelic series). Further, the binding signal with PROP1 [11] is 11.2 upbm affinity estimate (log intensity, higher = more binding, comparable within an allelic series); in the test with ALX3 [12] it was 10.5 upbm affinity estimate (log intensity, higher = more binding, comparable within an allelic series); with HESX1 [13], 10.4 upbm affinity estimate (log intensity, higher = more binding, comparable within an allelic series); with ALX3 [14], 10.1 upbm affinity estimate (log intensity, higher = more binding, comparable within an allelic series); with PROP1 [15], 7.84 upbm affinity estimate (log intensity, higher = more binding, comparable within an allelic series); with HESX1 [16], 7.64 upbm affinity estimate (log intensity, higher = more binding, comparable within an allelic series). Also, the binding signal with ALX1 [17] is 12.2 upbm affinity estimate (log intensity, higher = more binding, comparable within an allelic series); with ALX3 [18] it was 8.55 upbm affinity estimate (log intensity, higher = more binding, comparable within an allelic series).
For GGAGCGCA, the binding signal was 6.3 upbm affinity estimate (log intensity, higher = more binding, comparable within an allelic series) with HESX1 [1]; 7.21 upbm affinity estimate (log intensity, higher = more binding, comparable within an allelic series) in the test with SHOX [2]; 6.37 upbm affinity estimate (log intensity, higher = more binding, comparable within an allelic series) with HESX1 [3]; 7.1 upbm affinity estimate (log intensity, higher = more binding, comparable within an allelic series) in the test with SHOX [6]; 6.4 upbm affinity estimate (log intensity, higher = more binding, comparable within an allelic series) in the test with HESX1 [10]; 6.31 upbm affinity estimate (log intensity, higher = more binding, comparable within an allelic series) in the test with HESX1 [13]. Further, in the test with HESX1 [16], the binding signal was 6.34 upbm affinity estimate (log intensity, higher = more binding, comparable within an allelic series).
As to AATTAAAT, the binding signal with HESX1 [1] was 11.5 upbm affinity estimate (log intensity, higher = more binding, comparable within an allelic series); in the test with SHOX [2], 11.5 upbm affinity estimate (log intensity, higher = more binding, comparable within an allelic series); in the test with ALX4 it was 13.1 upbm affinity estimate (log intensity, higher = more binding, comparable within an allelic series); with HESX1 [3], 11.6 upbm affinity estimate (log intensity, higher = more binding, comparable within an allelic series); with MSX2, 12.4 upbm affinity estimate (log intensity, higher = more binding, comparable within an allelic series); with ALX1 [4], 11.5 upbm affinity estimate (log intensity, higher = more binding, comparable within an allelic series). Further, the binding signal was 8.52 upbm affinity estimate (log intensity, higher = more binding, comparable within an allelic series) with ALX3 [5]; 9.35 upbm affinity estimate (log intensity, higher = more binding, comparable within an allelic series) with SHOX [6]; 11.3 upbm affinity estimate (log intensity, higher = more binding, comparable within an allelic series) in the test with ALX1 [7]; 12.5 upbm affinity estimate (log intensity, higher = more binding, comparable within an allelic series) with ALX3 [8]; 11.6 upbm affinity estimate (log intensity, higher = more binding, comparable within an allelic series) with PROP1 [9]; 8.88 upbm affinity estimate (log intensity, higher = more binding, comparable within an allelic series) in the test with HESX1 [10]. Besides, the binding signal in the test with PROP1 [11] is 11.4 upbm affinity estimate (log intensity, higher = more binding, comparable within an allelic series); with ALX3 [12], 10.5 upbm affinity estimate (log intensity, higher = more binding, comparable within an allelic series); with HESX1 [13], 10.3 upbm affinity estimate (log intensity, higher = more binding, comparable within an allelic series); with ALX3 [14], 10.2 upbm affinity estimate (log intensity, higher = more binding, comparable within an allelic series); with PROP1 [15] it was 7.81 upbm affinity estimate (log intensity, higher = more binding, comparable within an allelic series); with HESX1 [16] it was 7.97 upbm affinity estimate (log intensity, higher = more binding, comparable within an allelic series). Moreover, the binding signal is 12.2 upbm affinity estimate (log intensity, higher = more binding, comparable within an allelic series) with ALX1 [17] and 8.68 upbm affinity estimate (log intensity, higher = more binding, comparable within an allelic series) with ALX3 [18].
As for GCCAATTA, the binding signal with HESX1 [1] is 13.5 upbm affinity estimate (log intensity, higher = more binding, comparable within an allelic series); in the test with SHOX [2], 12.5 upbm affinity estimate (log intensity, higher = more binding, comparable within an allelic series); with ALX4, 13.6 upbm affinity estimate (log intensity, higher = more binding, comparable within an allelic series); with HESX1 [3], 13.3 upbm affinity estimate (log intensity, higher = more binding, comparable within an allelic series); with MSX2, 13 upbm affinity estimate (log intensity, higher = more binding, comparable within an allelic series); in the test with ALX1 [4] it was 11.9 upbm affinity estimate (log intensity, higher = more binding, comparable within an allelic series). The binding signal is 8.33 upbm affinity estimate (log intensity, higher = more binding, comparable within an allelic series) with ALX3 [5]; 9.95 upbm affinity estimate (log intensity, higher = more binding, comparable within an allelic series) in the test with SHOX [6]; 11.7 upbm affinity estimate (log intensity, higher = more binding, comparable within an allelic series) with ALX1 [7]; 12.6 upbm affinity estimate (log intensity, higher = more binding, comparable within an allelic series) in the test with ALX3 [8]; 11.6 upbm affinity estimate (log intensity, higher = more binding, comparable within an allelic series) with PROP1 [9]; 10.3 upbm affinity estimate (log intensity, higher = more binding, comparable within an allelic series) with HESX1 [10]. The binding signal with PROP1 [11] was 11.9 upbm affinity estimate (log intensity, higher = more binding, comparable within an allelic series); in the test with ALX3 [12], 10.9 upbm affinity estimate (log intensity, higher = more binding, comparable within an allelic series); with HESX1 [13] it was 12.1 upbm affinity estimate (log intensity, higher = more binding, comparable within an allelic series); in the test with ALX3 [14] it was 10.4 upbm affinity estimate (log intensity, higher = more binding, comparable within an allelic series); with PROP1 [15], 7.64 upbm affinity estimate (log intensity, higher = more binding, comparable within an allelic series); in the test with HESX1 [16], 7.99 upbm affinity estimate (log intensity, higher = more binding, comparable within an allelic series). In addition, the binding signal in the test with ALX1 [17] was 12.6 upbm affinity estimate (log intensity, higher = more binding, comparable within an allelic series); with ALX3 [18] it was 8.5 upbm affinity estimate (log intensity, higher = more binding, comparable within an allelic series).
